Hits are enriched below; roughly 6.2% of the tested compounds scored in any of these assays.
KB-3-1 cytotox: KB-3-1 parental cell cytotoxicity; 1.4% of 400,000 active; Potency, µM (highest dose often 46.1 µM), hits mostly cytotoxic; KB-3-1 viability, CellTiter-Glo ATP luminescence, 72 h; AID 1347075; further: nearly all actives have a fitted effect of over 60% in size
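Using CellTiter-Glo luminescence, growth of non-resistant KB-3-1 adenocarcinoma cells is assessed 72 h after pin-tool compound addition at 37 °C. Normalized responses across the concentration series yield fitted curves.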
KB-V1 MDR tox: KB-V1 MDR subline cytotoxicity; Potency, µM (titrated, usually from 46.1 µM), actives largely listed as cytotoxic; KB-V1 MDR cells viability, CellTiter-Glo, 72 h; AID 1347076; 3.4% of 400,000 active; further: nearly all actives have a fitted effect of over 60% in size
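Drug-selected KB-V1 cells, grown in DMEM lacking phenol red with 10% FBS, receive compound titrations; after three days at 37 degrees C, surviving cell ATP is quantified by CellTiter-Glo luminescence and responses normalized and curve-fitted.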
HT1080 IDH1KD tx: HT-1080 IDH1 knockdown cell toxicity (counter line). HT-1080 IDH1 knockdown viability, ATP luminescence, 48 h. Potency, µM (doses to about 46.1 µM), usual class: cytotoxic. 2% of 360,000 active
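Luminescent ATP read-out (CellTiter-Glo, 10 min at room temperature) after 48 h compound exposure at 37 °C gave viability of IDH1-knockdown HT-1080 cells. Activity was normalised to DMSO and cell-free wells, then fitted as concentration-response curves.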
HT1080-NT tox: kills 2HG-producing HT-1080-NT fibrosarcoma cells; Potency, µM (top dose mostly 46.1 µM), actives largely listed as cytotoxic; AID 686970; 1.6% of 360,000 active; HT-1080-NT fibrosarcoma viability, CellTiter-Glo ATP luminescence, 48 h;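 further: NT is the 2HG producing partner of a matched IDH1 knockdown line; nearly all actives have a fitted effect of over 55% in size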
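Luminescent CellTiter-Glo readout after 48 hours of compound exposure at 37 degrees C defined viability of HT-1080-NT cells. Activity was normalized to DMSO wells and cell-free media wells; concentration-response curves were fitted and assigned curve classes.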
S2 tox: cell viability loss in ATXN counter-screen; S2 cells (HEK-293 line with an ATXN2-luciferase reporter) viability, CellTiter-Fluor protease fluorescence, 24 h; Potency, µM (titrated, usually from 56.7 µM), usual class: cytotoxic; 0.49% of 400,000 active; further: nearly all actives have a fitted effect of over 40% in size
ATXN2 expr inh: reduces ATXN2 reporter expression in HEK-293 cells. HEK-293 ATXN2-luciferase reporter, luminescence, 24 h. 0.72% of 360,000 active. AID 1745845. Potency, µM (series often up to 57 µM), most hits filed as inhibitors; further: nearly all actives have a fitted effect of over 55% in size
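qHTS (up to 57 uM final) was run with 24 h compound exposure of reporter cells at 37 °C. Each well was multiplexed: SteadyGlo luminescence measured ATXN2-luciferase expression after a fluorogenic Gly-Phe-AFC viability readout (25 uM final).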
A number is an active result; – = inactive; ? = inconclusive; · = no result given; [ ] = another dose, or the depositor's remark. The call rests on the fitted dose curve; in most records, active means well fitted curve in the direction sought with a large enough effect; inconclusive means small, poorly fitted or top-dose-only effect, or another doubt; inactive means no such curve, though single readings can be large; an effect the other way counts as inactive or inconclusive.

SMILES | KB-3-1 cytotox | KB-V1 MDR tox | HT1080 IDH1KD tx | HT1080-NT tox | S2 tox | ATXN2 expr inh
Cc1cccc(NC2=C/C(=N/S(=O)(=O)c3cccs3)c3ccccc3C2=O)c1 | ? | ? | 3.3µM | 4.6µM | ? | ?
Cc1cc(=O)n2[nH]c(N)c(N=Nc3ccccc3F)c2n1 | 21µM | ? | ? | ? | ? | –
CCCC(=O)Nc1ccc2c(c1)nc(CN1CCN(C(=O)OCC)CC1)n2CC | 3.26µM | – | ? | ? | – | –
Cc1ccc(CNc2nc3c(S(=O)(=O)c4ccccc4)nnn3c3ccsc23)cc1 | – | ? | · | · | · | ·
O=c1[nH]c(=O)n(-c2ccccc2)c2c1C(C(F)(F)F)(C(F)(F)F)N=C(CCC1CCCCC1)N2 | – | 5.2µM | – | – | – | –
COc1cc(OC)c(C2C=C(c3ccc(C)cc3)Nc3c(C(=O)Nc4ccccc4)cnn32)cc1OC (centres undefined) | – | – | · | · | – | –
Cc1ccsc1/C=N/N=C/c1sccc1C | – | – | – | – | · | ·
Cc1ccc(NS(=O)(=O)c2cccc(C(=O)Nc3cc(C)on3)c2)cc1 | – | 4.61µM | – | – | – | –
Cc1ccc(S(=O)(=O)N2C[C@H]3N(C(=O)OC(C)C)N(C(=O)OC(C)C)C[C@H](OC(=O)NCC4CCCCC4)[C@@]3(O)C2)cc1 | ? | ? | ? | 21µM | 32µM | –
COc1ccc(C2=Nn3c(nnc3-c3ccccc3OC)SC2)cc1OC1CCOC1 (centres undefined) | 0.65µM | 3.3µM | · | · | ? | –
O=C1c2ccccc2-c2nnc(-c3ccc(F)cc3)cc21 | ? | – | – | – | – | –
COc1ccc(-c2cc3nc(-c4ccccc4)cc(N4CCC(O)CC4)n3n2)cc1 | – | ? | ? | 18.4µM | – | ·
COc1ccc(-c2cnnc(N/N=C/c3ccc(-c4ccc([N+](=O)[O-])cc4)o3)n2)cc1 | 4.6µM | 18µM | ? | – | ? | ?
CC1(C)CC(N=Cc2c(O)n(Cc3ccc4c(c3)OCO4)c(=O)c3ccccc23)CC(C)(C)N1 | – | – | 7.3µM | 18µM | · | ?
C#CCOCCOCCOCCNc1nc(N2CCN(C(=O)[C@H](CCC(=O)O)n3cc([C@@H](N)[C@H](C)CC)nn3)CC2)nc(N2CCN(C(=O)[C@H](CCC(=O)O)n3cc([C@@H](N)CCSC)nn3)CC2)n1 | – | – | – | – | – | –
CCNS(=O)(=O)c1ccc(CCC(=O)N2CCN(Cc3ccccc3)CC2)cc1 | – | – | – | – | – | –
Cn1c(SCc2cccnc2)nc2c(c1=O)SCC2 | – | ? | – | – | – | –
CCOC(=O)N1CCC(NC(=O)c2cc(COc3ccccc3SC)on2)CC1 | – | 9.2µM | ? | – | – | –
COc1cccc(-c2nc3c(c(SCC(=O)N4CCOCC4)n2)Cc2c(CO)cnc(C)c2O3)c1 | – | – | – | – | ? | –
Oc1ccccc1N1CCN(c2ncnc3scc(-c4ccccc4)c23)CC1 | ? | ? | ? | ? | – | –
CCc1cc(=O)oc2cc(C)cc(O)c12 | – | – | – | – | · | –
COc1cc(C(=O)Oc2cccc(/C=N/NC(=O)c3cccnc3)c2)cc(OC)c1OC | – | – | 18.4µM | ? | – | –
COc1cccc(C2c3cc4c(cc3OC(C)(N3CCCC3)C2C)OCO4)c1O (centres undefined) | ? | 16µM | ? | ? | – | –
Cc1ncc(CO)c2c1Oc1nc(-c3ccccc3)nc(SCC(=O)N3CCCCC3)c1C2 | – | – | – | ? | 14µM | –
O=C(NCCCNC(=O)c1ccc(-c2cc(Cl)ccc2Cl)o1)c1cnccn1 | – | – | – | – | – | –
SMILES | KB-3-1 cytotox | KB-V1 MDR tox | HT1080 IDH1KD tx | HT1080-NT tox | S2 tox | ATXN2 expr inh
Cc1cccc(Cn2c(=O)n(-c3ccc(Cl)c(Cl)c3)c(=O)c3c(C)c(C)sc32)c1 | – | – | · | · | – | –
CC(C)(CO)NCc1c(OCc2ccc(Cl)cc2)ccc2ccccc12 | 23.1µM | – | ? | ? | ? | ?
COc1ccc(-c2cc(C(=O)Nc3cccnc3)c3ccccc3n2)cc1OC | ? | 9.2µM | – | – | – | –
O=C(/C=C/c1cccc([N+](=O)[O-])c1)NC(=S)Nc1cccc(NC(=O)c2ccccc2Cl)c1 | 16µM | ? | ? | ? | ? | ?
Cc1cc(C(=O)COC(=O)c2ccc[nH]c2=O)c(C)n1-c1ccc(F)cc1 | – | 18µM | – | – | – | –
CCN(CC)S(=O)(=O)c1cccc(C(=O)NCc2ccccc2)c1 | – | – | – | – | – | –
CC(=O)c1cccc(NC(=O)c2ccc(C)c(S(=O)(=O)N3CCOCC3)c2)c1 | – | – | – | – | – | –
O=C(O)c1cc(Nc2cc(Cl)c3nonc3c2[N+](=O)[O-])ccc1O | – | – | – | – | 11µM | ·
Cc1cccc(S(=O)(=O)Nc2nc3ccccc3nc2Nc2ccc3c(c2)OCO3)c1 | – | – | – | – | – | –
CC(C)Cn1cnc2c(c(-c3ccccc3)c(-c3ccccc3)n2Cc2ccco2)c1=N | ? | ? | 16µM | ? | ? | –
CCOc1ccc(NCc2nnc(SCc3ccc(Cl)cc3)n2-c2ccccc2)cc1 | ? | 4.6µM | – | – | – | –
Cc1ccc(C(c2sc3nc(-c4ccco4)nn3c2O)N2CCOCC2)cc1 (centres undefined) | – | – | · | · | – | –
CCN(CC)C(=O)Oc1ccc2c(=O)c(-c3ccc(OC)cc3)coc2c1 | ? | 12µM | – | – | – | –
Cc1ccc(N(CC(=O)Nc2cc(C)cc(C)c2)S(=O)(=O)c2c(C)noc2C)cc1 | ? | ? | ? | 18µM | – | ?
O=C(O)c1sc2cc(C(F)(F)F)cnc2c1-c1ccccc1 | – | – | – | – | – | –
O=C(Nc1ccc(N2CCOCC2)cc1)Nc1ccc2nc(-c3ccco3)c(-c3ccco3)nc2c1 | ? | ? | 5.01µM | 2.82µM | – | –
O=C(NCc1ccccn1)c1cc(-c2ccc(Br)cc2)nc2ccccc12 | – | 2.6µM | – | – | – | –
CCc1ccc(/C=C/C(=O)c2ccc(S(=O)(=O)N(C)C)cc2)cc1 | – | 21µM | – | – | – | –
CCOC(=O)C1(CCCc2ccccc2)CCN(Cc2cnc(C)s2)CC1 | – | ? | ? | 18µM | ? | ?
Cc1ccc(Cl)cc1N1CCN(C(=O)c2cn(C)c3ccc(S(=O)(=O)N4CCCCC4)cc3c2=O)CC1 | – | – | · | · | – | –
Cc1ccc([C@@H]2C[C@H]3[C@@H](CN2S(=O)(=O)c2ccc(Cl)cc2)C(=O)C[C@@H](c2cccc4ccccc24)N3S(=O)(=O)c2ccc(C)cc2)cc1 | – | – | – | – | – | –
CN(C)S(=O)(=O)N1CCc2ccc(NC(=O)c3ccc(C(F)(F)F)cc3)cc2C1 | ? | ? | ? | 16µM | – | –
Cc1cc(N2CCN(C)CC2)nc2ccc(NC(=S)NCCCN3CCc4ccccc4C3)cc12 | – | – | 16.4µM | 18.4µM | 17.8µM | 31.6µM
CCOc1cc(C)c(C(C)C)cc1S(=O)(=O)n1cnc(C)c1 | ? | ? | 12µM | ? | – | –
O=C(Nc1cc(C(F)(F)F)ccc1Cl)c1cc(-c2ccc3c(c2)OCCO3)on1 | – | – | · | · | – | –

Source: PubChem
